Each compound was assayed on Mel-DCC-11-R (assay: cell viability relative to DMSO control (fraction of DMSO control); higher = less cytotoxic, active = 0.8 or less). Conditions: 1 µM; 120 h; vemurafenib co-treatment 0 µM.
Procedure: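 Same 315-drug TargetMol library at 1 µM in duplicate, 120 h, ATPlite luminescence normalised to DMSO controls, on the vemurafenib-resistant subline Mel-DCC-11-R cultured alone or with 8 µM vemurafenib co-treatment (Mel-DCC-11-R + V).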

SMILES	cell viability
Cl.Cn1c(CCCC(=O)O)nc2cc(N(CCCl)CCCl)ccc21 [Bendamustine hydrochloride]	0.822 (inactive)
C[C@]12CCC(=O)C(O)=C1CC[C@@H]1[C@@H]2CC[C@]2(C)C(=O)CC[C@@H]12 [Formestane]	0.922 (inactive)
Cl.N[C@@H]1C[C@H]1c1ccccc1 [Tranylcypromine (2-PCPA) hydrochloride]	0.9 (inactive)
C[C@]12CC[C@@H]3c4ccc(OC(=O)N(CCCl)CCCl)cc4CC[C@H]3[C@@H]1CC[C@@H]2OP(=O)([O-])[O-].[Na+].[Na+] [Estramustine phosphate sodium]	1.01 (inactive)
O=[As]O[As]=O (stereo not given) [Arsenic oxide (3)]	0.971 (inactive)
C=C1C[C@@H]2[C@H](CC[C@]3(C)C(=O)CC[C@@H]23)[C@@]2(C)C=CC(=O)C=C12 [Exemestane]	1.09 (inactive)
N[C@@H](Cc1ccc(N(CCCl)CCCl)cc1)C(=O)O [Melphalan]	1.17 (inactive)
O=P1(NCCCl)OCCCN1CCCl (stereo not given) [Ifosfamide]	0.968 (inactive)
COc1cc([C@@H]2c3cc4c(cc3[C@H](O)[C@H]3COC(=O)[C@H]23)OCO4)cc(OC)c1OC [Podophyllotoxin]	0.575 (active)
Cc1ncc(CNC(=O)N(CCCl)N=O)c(N)n1.Cl [Nimustine Hydrochloride]	1.1 (inactive)
C/C=C(\C)C(=O)N[C@@H](c1ccccc1)[C@@H](O)C(=O)O[C@H]1C[C@@]2(O)[C@@H](OC(=O)c3ccccc3)[C@@H]3[C@]4(OC(C)=O)CO[C@@H]4C[C@H](O)[C@@]3(C)C(=O)[C@H](OC(C)=O)C(=C1C)C2(C)C [Cephalomannine]	0.99 (inactive)
CCC1=C[C@H]2CN3CCc4c([nH]c5ccccc45)[C@](C(=O)OC)(C2)[C@H]13 [Catharanthine]	0.906 (inactive)
CNC(=O)Oc1ccccc1OC(C)C [Propoxur]	0.827 (inactive)
C[C@]12CC[C@H]3[C@@H](CC[C@@]45O[C@@H]4C(O)=C(C#N)C[C@]35C)[C@@H]1CC[C@@H]2O [Trilostane]	1.03 (inactive)
NCCCNCCSP(=O)(O)O [Amifostine]	0.934 (inactive)
NCCC(O)(P(=O)([O-])O)P(=O)([O-])O.[Na+].[Na+] [Pamidronate disodium salt]	1.02 (inactive)
CCCCCN(C)CCC(O)(P(=O)([O-])O)P(=O)(O)O.[Na+] [Ibandronate sodium]	0.82 (inactive)
O.O=P1(N(CCCl)CCCl)NCCCO1 (stereo not given) [Cyclophosphamide monohydrate]	0.857 (inactive)
Cn1cc(C2=C(c3cn(C4CCN(Cc5ccccn5)CC4)c4ccccc34)C(=O)NC2=O)c2ccccc21 [Enzastaurin]	1.06 (inactive)
COC(=O)Nc1nc2ccccc2[nH]1 [Carbendazim]	0.917 (inactive)

Same assay, conditions: 1 µM; 120 h; vemurafenib co-treatment 8 µM

SMILES	cell viability
Cl.Cn1c(CCCC(=O)O)nc2cc(N(CCCl)CCCl)ccc21 [Bendamustine hydrochloride]	1.04 (inactive)
C[C@]12CCC(=O)C(O)=C1CC[C@@H]1[C@@H]2CC[C@]2(C)C(=O)CC[C@@H]12 [Formestane]	1.02 (inactive)
Cl.N[C@@H]1C[C@H]1c1ccccc1 [Tranylcypromine (2-PCPA) hydrochloride]	0.694 (active)
C[C@]12CC[C@@H]3c4ccc(OC(=O)N(CCCl)CCCl)cc4CC[C@H]3[C@@H]1CC[C@@H]2OP(=O)([O-])[O-].[Na+].[Na+] [Estramustine phosphate sodium]	1.11 (inactive)
O=[As]O[As]=O (stereo not given) [Arsenic oxide (3)]	0.951 (inactive)
C=C1C[C@@H]2[C@H](CC[C@]3(C)C(=O)CC[C@@H]23)[C@@]2(C)C=CC(=O)C=C12 [Exemestane]	1.13 (inactive)
N[C@@H](Cc1ccc(N(CCCl)CCCl)cc1)C(=O)O [Melphalan]	1.11 (inactive)
O=P1(NCCCl)OCCCN1CCCl (stereo not given) [Ifosfamide]	1 (inactive)
COc1cc([C@@H]2c3cc4c(cc3[C@H](O)[C@H]3COC(=O)[C@H]23)OCO4)cc(OC)c1OC [Podophyllotoxin]	0.407 (active)
Cc1ncc(CNC(=O)N(CCCl)N=O)c(N)n1.Cl [Nimustine Hydrochloride]	0.991 (inactive)
C/C=C(\C)C(=O)N[C@@H](c1ccccc1)[C@@H](O)C(=O)O[C@H]1C[C@@]2(O)[C@@H](OC(=O)c3ccccc3)[C@@H]3[C@]4(OC(C)=O)CO[C@@H]4C[C@H](O)[C@@]3(C)C(=O)[C@H](OC(C)=O)C(=C1C)C2(C)C [Cephalomannine]	0.638 (active)
CCC1=C[C@H]2CN3CCc4c([nH]c5ccccc45)[C@](C(=O)OC)(C2)[C@H]13 [Catharanthine]	0.983 (inactive)
CNC(=O)Oc1ccccc1OC(C)C [Propoxur]	0.985 (inactive)
C[C@]12CC[C@H]3[C@@H](CC[C@@]45O[C@@H]4C(O)=C(C#N)C[C@]35C)[C@@H]1CC[C@@H]2O [Trilostane]	1.05 (inactive)
NCCCNCCSP(=O)(O)O [Amifostine]	1.21 (inactive)
NCCC(O)(P(=O)([O-])O)P(=O)([O-])O.[Na+].[Na+] [Pamidronate disodium salt]	0.981 (inactive)
CCCCCN(C)CCC(O)(P(=O)([O-])O)P(=O)(O)O.[Na+] [Ibandronate sodium]	0.935 (inactive)
O.O=P1(N(CCCl)CCCl)NCCCO1 (stereo not given) [Cyclophosphamide monohydrate]	1.03 (inactive)
Cn1cc(C2=C(c3cn(C4CCN(Cc5ccccn5)CC4)c4ccccc34)C(=O)NC2=O)c2ccccc21 [Enzastaurin]	1.24 (inactive)
COC(=O)Nc1nc2ccccc2[nH]1 [Carbendazim]	1.05 (inactive)

Reference: the supplement of paper PMC12808144
